Hits are enriched below; roughly 1.9% of the tested compounds scored in any of these assays.
Menin MLL FP FL = qHTS Assay for Inhibitors Targeting the Menin-MLL Interaction in MLL Related Leukemias: Competition With Fluorescein Labeled MLL-derived Peptide. Fluorescence polarization, fluorescein-MLL peptide displacement from menin. FP activity change, % at 61.4 µM. 290,000 tested, under 10 active; active = well fitted curve in the direction sought with a large enough effect in the polarisation, not every such curve was filed as active; inconclusive = small, poorly fitted or top-dose-only effect, or effect the other way, or a change in a side signal; inactive = no such curve, though single readings can be large or run the other way; the % refers to the polarisation; note: % of control where 0% means no effect
Epigenetic derep = Quantitative High-Throughput Screen for Regulators of Epigenetic Control | murine LDR cells, GFP reporter derepression, 30 h | Potency, µM (doses to about 53.9 µM), for the others: at the top dose GFP activation, hits mostly activators | 280,000 tested, 0.2% active | AID 1865, 2009; active = well fitted activation curve with a large enough effect; inconclusive = small, poorly fitted or top-dose-only effect; note: potency is the fitted concentration of half-maximal effect; % of control where 0% means no effect; nearly all actives have a fitted effect of over 60% in size
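Murine LDR cells bearing a silenced CMV-driven GFP reporter were exposed to compound for 30 h at 37 C. After PBS washes, GFP-positive cells (20-120 um objects) counted by laser-scanning microplate cytometry.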
PINK1 modulator = A Quantitative High throughput Screen to Identify Chemical Modulators of PINK1 Expression. PINK1 immunofluorescence, high-content cytometry, 24 h. Potency, µM (top dose mostly 76.6 µM), inactives show at the top dose activation (PINK1 increase), hits mostly activators. 410,000 tested, 0.2% active. AID 624263, 2012; active = well fitted activation curve with a large enough effect; inconclusive = small, poorly fitted or top-dose-only effect; cell line not stated here; note: potency is the fitted concentration of half-maximal effect; % of control where 0% means no effect; nearly all actives have a fitted effect of over 65% in size
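Fluorescence from anti-PINK1 antibody, together with nuclear and cell stains, was scanned on a laser-scanning cytometer. Before staining, stable-line cells were incubated 24 hours with compounds at 5 concentrations; primary antibody 12 h at 10 degrees C.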
Menin MLL FP TR = qHTS Assay for Inhibitors Targeting the Menin-MLL Interaction in MLL Related Leukemias: Competition With Texas Red Labeled MLL-derived Mutant Peptide. Menin + Texas Red MLL mutant peptide, fluorescence polarization. Potency, µM (top dose mostly 61.6 µM), for the others: at the top dose FP activity change, negative = inhibition, actives largely listed as inhibitors. 270,000 tested, 0.23% active; active = well fitted inhibition curve with a large enough effect in the polarisation, with a control signal flat, not every such curve was filed as active; inconclusive = small, poorly fitted or top-dose-only effect, or effect the other way, or a change in a side signal; inactive = no such curve, though single readings can be large or run the other way; the % refers to the polarisation; note: potency is the fitted concentration of half-maximal effect; % of control where 0% means no effect
ClpP mod = qHTS Assay for Activators of ClpP; purified B. subtilis ClpP, FRET peptide cleavage, 20 min; Potency, µM (top dose mostly 57.5 µM), for inactives: top-dose activity change, negative = active; 340,000 tested, 1.9% active; active = well fitted falling curve with a large enough effect; inconclusive = small, poorly fitted or top-dose-only effect; inactive = no such curve, though single readings can be large or run the other way; note: potency is the fitted concentration of half-maximal effect; the source files actives as falling curves though it sought activators and does not explain the sign; nearly all actives have a fitted effect of over 65% in size
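ClpP 10 microg/mL final, pH 8 Tris/KCl buffer with BSA, glycerol, Tween-20; compound pinned in; FRET-FV substrate; RT 20 min; Ex320/Em430; ΔFRET vs ADEP 5.8 microM, DMSO, no enzyme.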
CXXC DNA block = qHTS Fluorescence Polarization Assay for Inhibitors of MLL CXXC domain - DNA interaction; Histone-lysine N-methyltransferase 2A (Homo sapiens), Q03164; MLL-CXXC / FITC-HOXA9 DNA fluorescence polarization; Potency, µM (titrated, usually from 115 µM), for the others: at the highest dose activity change, negative = inhibition, actives largely listed as inhibitors; 290,000 tested, 0.037% active; AID 2662, 2010; active = well fitted inhibition curve with a large enough effect in the polarisation, with a control signal flat, not every such curve was filed as active; inconclusive = small, poorly fitted or top-dose-only effect, or effect the other way, or a change in a side signal; inactive = no such curve, though single readings can be large or run the other way; the % refers to the polarisation; note: potency is the fitted concentration of half-maximal effect
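Purified MLL-CXXC (added from a 7 uM solution) was preincubated 5 min at ambient with pinned compounds in 50 mM Tris-HCl pH 7.5, 50 mM NaCl, 1 mM DTT, 0.05% BSA. Fluorescein-labeled HOX-A9 DNA (50 nM solution) followed, 30 min, then polarization read.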
* marks the source's active call; other numbers are inactive results; u = inconclusive; x = no result given; [ ] = another dose, or the depositor's remark.

SMILES	Menin MLL FP FL	Epigenetic derep	PINK1 modulator	Menin MLL FP TR	ClpP mod	CXXC DNA block
O=C(c1cc([N+](=O)[O-])ccc1N1CCOCC1)N1CCN(c2ccccc2)CC1	x	x	x	x	x	0%
O=C(N[C@@H]1c2ccccc2C2(CCN(C(=O)c3cc4ccccc4oc3=O)CC2)[C@H]1O)c1cccnc1	x	x	1%	x	x	x
CN(NS(=O)(=O)c1ccc(Br)cc1)c1nc(C(F)(F)F)nc2ccccc12	5	0%	16µM*	u	x	9%
COc1ccc(-c2cc(C(=O)N3CCN(c4ccccc4F)CC3)c3ccccc3n2)c(OC)c1	2	x	2%	13%	28µM*	25%
c1ccc(NC2=NCCN2CC2CCCCC2)cc1	x	x	-1%	x	-1%	x
Cc1cc(C)n(-c2ncnc3sc(C)c(C)c23)n1	3	-3%	1%	-14%	32µM*	0%
COc1cc2cc(CN(CCCO)S(=O)(=O)c3ccccc3Cl)c(=O)[nH]c2cc1OC	0	-1%	12%[38.3 µM]	-15%	u	-4%
COc1cccc(-c2ccnc(-n3ncc(C(=O)NCC(C)(C)CN(C)C)c3C)n2)c1	x	x	0%	x	x	x
COCC(=O)Nc1cc(C(=O)N2CCCOc3c(cccc3OC)C2)c2c(c1)nc(C1CCC1)n2C	x	x	1%	x	x	x
O=C(NCCc1ccncc1)c1cnn(-c2ncc3c(n2)-c2ccccc2CCC3)c1C1CC1	x	x	0%	x	x	x
CCOC(=O)C(CCc1ccccn1)c1ccccc1 (configuration not stated)	x	x	1%	x	7.9µM*	x
O=C(Cn1c(=O)oc2ccccc21)Nc1ccc(Cl)cc1Cl	-1	x	u	32µM*	1%	44%
C[n+]1ccc(CO)cc1	x	x	4%	x	1%	x
CN1/C(=C\C=C(/C#N)C(=O)Nc2ccc(Cl)cc2)C(C)(C)c2ccccc21	u	22µM*	u	16%	0%	u
CC[n+]1ccnc2ccccc21	x	x	0%	x	u	x
Clc1cc(Cl)c(OCC#CI)cc1Cl	0	x	x	3%	x	11%
c1ccc(-c2cc(N3CCOCC3)nc3ccccc23)cc1	-1	-2%	-1%[38.3 µM]	-19%	28µM*	-1%
CN(C)c1ncc2nc(-c3ccccc3)c(=O)n(CCC#N)c2n1	u	x	-1%	28µM*	x	x
CCC(=O)NC(=S)Nc1ccccc1C(F)(F)F	x	x	5%	x	32µM*	x
CN1C(=S)SC(N(O)C(=O)Nc2cccc3ccccc23)C1(C)C (configuration not stated)	1	-1%	-3%	-5%	32µM*	4%
COC(=O)C1=CN(CCCN2CCCC2=O)C=C(C(=O)OC)C1c1cccs1	-1	-1%	-3%	-11%	28µM*	-13%
Cn1c(=N)c(S(=O)(=O)c2ccccc2)cc2c(=O)n3ccccc3nc21	0	-1%	9%	6%	7.9µM*	-6%
O=c1[nH]c2cc3c(cc2cc1C(c1nnnn1CC1CCCO1)N1CCCCCC1)OCCO3 (configuration not stated)	6	3%	-1%[38.3 µM]	-1%	32µM*	1%
CCC(Sc1nc(C)cc(C)n1)C(=O)NC1=NN=C(c2ccc(C)cc2)CS1 (configuration not stated)	1	3%	14µM*	4%	0%	4%
C[N+]1(CC(=O)c2ccc3c(c2)CCCC3)CCOCC1	x	x	1%	x	5%	x
SMILES	Menin MLL FP FL	Epigenetic derep	PINK1 modulator	Menin MLL FP TR	ClpP mod	CXXC DNA block
Cc1ccc(S(=O)(=O)Nc2ccccc2CNc2cccc(C)n2)cc1	3	0%	6%	u	-4%	5%
O=C(Nc1ccccc1C(=O)NCc1ccco1)c1ccco1	3	-1%	2%[38.3 µM]	12%	-11%	2%
CC(=O)c1cc2c(cc1NC(=O)C1CC=CCC1C(=O)O)OCO2 (configuration not stated)	8	-1%	2%	12%	-7%	-2%
Nc1ccc(N(c2ccccc2)c2ccc(N)cc2)cc1	-9	-1%	u	-29%	35µM*	-2%
O=C(Nc1ccccc1Cc1ccccc1)c1oc2ccccc2c1COc1ccccc1	5	-2%	1%	10%	28µM*	11%
Cc1cc(C)n(CCC(=O)NCC2Cc3cc(Cl)cc(-c4cnccn4)c3O2)n1 (configuration not stated)	x	x	1%	x	x	x
c1ccc(CN2CCN(C(c3ccccc3)c3ccccc3)CC2)cc1	-2	x	u	2%	-4%	6%
NS(=O)(=O)c1ccc(-c2ccc(C=C3C(=O)c4ccccc4C3=O)o2)cc1	0	x	1%	u	0%	6%
O=C(NCc1ccccc1)N(Cc1cc2cc3c(cc2[nH]c1=O)OCO3)CC1CCCO1 (configuration not stated)	5	-3%	-1%	-15%	28µM*	1%
Cn1c2ccccc2c2nnc(SCCN3CCOCC3)nc21	5	x	3%	29%	0%	4%
COC(=O)Nc1cccn(Cc2c(Cl)cccc2Cl)c1=O	3	-1%	0%	-10%	u	1%
COc1ccc(C(=O)/C(C#N)=N/Nc2ccccc2[N+](=O)[O-])cc1	3	0%	u	u	3%	0%
COc1cc2c(cc1NC(=O)COC(=O)[C@@H](NC(=O)c1ccccc1F)C(C)C)oc1ccccc12	1	3%	1%	5%	5.6µM*	-4%
CN(C)c1ncnc2c1ncn2[C@H]1CN(Cc2cccs2)C[C@@H](CO)O1	x	x	2%	x	-1%	x
COc1ccc(/C(O)=C/c2nc3ccc(C(=O)NCCc4cccc(C)c4)cc3[nH]c2=O)cc1OC	u	18µM*	20%	7%	-1%	u
Cc1cc(C(=O)NCC2CCC3(CCN(Cc4ccc5ccccc5c4)CC3)O2)n(C)n1 (configuration not stated)	x	x	1%	x	x	x
Cc1nc(NCc2c(F)cccc2F)sc1-c1ccn(CCN2CCOCC2)n1	x	x	0%	x	x	x
Cc1nc(-c2ccccc2)c(-c2ccccc2)[nH]1	3	-1%	0%	7%	25µM*	1%

Source: PubChem (National Center for Advancing Translational Sciences (NCATS))
